Assay results as given in PubChem BioAssay (Tox21).
“And” between values parts separate entries of the source, which are not always exact repeats. Equal values may be shown once. Results filed as inconclusive are left out. Where a structure was tested more than once in an assay, its records may differ in their call. The source made the active and inactive calls. The call rests on the fitted dose curve; in most records, active means well fitted inhibition curve with a large enough effect in the repeat runs; inconclusive means weak or mixed curves; inactive means no such curve, though single readings can be large or run the other way.
On the % scale 0 is the no-effect control and ±100 the full control effect; potency means the concentration at half of the fitted maximal effect.

What follows are compounds tested against Cytochrome P450 2C19 (Homo sapiens) (UniProt P33261) (assay: Cytochrome P450 Family 2 Subfamily C Member 19 (CYP2C19) small molecule antagonists: luciferase reporter qHTS assay (AID 1671197; further: nearly all actives have a fitted effect of over 65% in size)). Details: P450-Glo CYP2C19 enzyme, luciferin luminescence, 1 h; series mostly up to 115 µM; activity change, negative = inhibition: at the top concentration.
Sequence of Cytochrome P450 2C19 (Homo sapiens) (P33261 whole entry, looked up): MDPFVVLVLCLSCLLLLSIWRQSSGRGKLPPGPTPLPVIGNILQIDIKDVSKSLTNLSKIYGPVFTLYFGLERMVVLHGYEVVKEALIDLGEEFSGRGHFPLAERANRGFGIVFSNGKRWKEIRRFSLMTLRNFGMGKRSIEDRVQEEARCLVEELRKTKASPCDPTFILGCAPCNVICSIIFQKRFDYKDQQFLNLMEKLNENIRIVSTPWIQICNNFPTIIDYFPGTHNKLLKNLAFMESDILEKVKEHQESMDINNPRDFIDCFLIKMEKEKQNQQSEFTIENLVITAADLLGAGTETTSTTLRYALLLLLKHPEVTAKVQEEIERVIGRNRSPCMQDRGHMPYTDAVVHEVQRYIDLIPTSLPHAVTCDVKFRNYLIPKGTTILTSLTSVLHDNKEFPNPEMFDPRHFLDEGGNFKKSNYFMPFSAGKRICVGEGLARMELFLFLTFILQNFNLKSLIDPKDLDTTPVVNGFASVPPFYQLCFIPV
Excerpt: National Center for Advancing Translational Sciences [NCATS]
U.S. Environmental Protection Agency [EPA]
National Institutes of Environmental Health Sciences [NIEHS]
National Toxicology Program [NTP]
U.S. Food and Drug Administration [FDA]
Cytochrome P450 (CYP) enzymes are membrane-bound hemeproteins that play a key role in metabolism of drugs and xenobiotics. Evaluation of the effect of chemicals on CYP isozymes is useful to minimize the adverse drug reactions and toxicities in drug development process. Tox21 chemicals were tested for their effect on CYP enzyme activities by using P450-Glo (TM) screening systems (Promega Corporation, Madison, WI). These systems provide a luminescent method containing proluciferin substrates and are converted to luciferin products by CYP isozymes. The luciferin products formed are detected with a luciferin detection reagent, and the amount of light produced is proportional to CYP activity. P450-Glo (TM) CYP2C19 screening system (Catalog. No. V9880) was used to detect the compounds that interfere in CYP2C19 activity. The positive control compound used for CYP2C19 assay is ketoconazole (Sigma-Aldrich, St. Louis, MO).
Tox21 Assay Protocol Summary:
Two ul of enzyme-substrate mix was dispensed into medium binding white/solid 1536-well plates (Greiner Bio-One North America Inc., Monroe, NC) using a BioRaptr Flying Reagent Dispenser (FRD, Beckman Coulter, Brea, CA). Compounds dissolved in DMSO and positive control (ketoconazole) were transferred to the assay plates at 23 nl using a Pintool station (Wako, San Diego, CA). The assay plates were incubated at room temperature for 10 min. Then 2 ul of NADPH regeneration solution was added to each well of the assay plates using an FRD and incubated at 37C for 1 h. The reaction was stopped by adding 4 ul of detection reagent using an FRD and after 20 min incubation at room temperature the luminescence signal was measured using a ViewLux plate reader (Perkin Elmer, Shelton, CT). Data were expressed as relative luminescence units.
`O=C1NCN(c2ccccc2)C12CCN(CC1COc3ccccc3O1)CC2` (stereo not given) was tested, and the Potency was 4.36 µM (active).
`CNC(C)Cc1ccc2c(c1)OCO2` (stereo not given) was tested, and the “activity change, negative = inhibition” value was 26.8% (inactive).
`C[C@@H]1O[C@@H](O[C@@H]2C=C3CC[C@@H]4[C@H](CC[C@]5(C)[C@@H](c6ccc(=O)oc6)CC[C@]45O)[C@@]3(C)CC2)[C@H](O)[C@H](O)[C@H]1O` was tested, and the “activity change, negative = inhibition” value was 73.2% [at 52.9 µM] (inactive).
In the case of `CC(=O)OC1(c2ccccc2)CCN(CCc2ccccc2)CC1`, the Potency is reported as 40.9 µM (active).
`FC(F)(F)c1cccc(C2=CCN(CCc3ccc4ccccc4c3)CC2)c1` was tested, and the “activity change, negative = inhibition” value was 5.95% [at 52.9 µM] (inactive).
With `Nc1ccccc1C(=O)Oc1ccc2ccccc2c1` the Potency was 35.6 µM (active).
`C[As+](C)(C)CC(=O)[O-]` was tested, and the “activity change, negative = inhibition” value was 5.82% (inactive).
With `CC(c1ccc(O)cc1)c1ccc(O)cc1` the Potency was 21 µM (active) and inactive.
`C[C@]12CC[C@H](O)C[C@H]1CC[C@@H]1[C@@H]2C[C@@H](O)[C@]2(C)[C@@H](C3=CC(=O)OC3)CC[C@]12O` was tested, and the “activity change, negative = inhibition” value was -0.622% (inactive).
With `CCc1nn(C)c(C(=O)NCc2ccc(C(C)(C)C)cc2)c1Cl` the Potency was 6.33 µM (active).
For `ClC1=C(Cl)C2(Cl)C3C(Cl)C(Cl)CC3C1(Cl)C2(Cl)Cl` (stereo not given), the Potency was 3.16 µM (active) and 3.56 µM (active).
For `Nc1ccc(Cc2ccc(N)c(Cl)c2)cc1Cl`, the Potency was 6.86 µM (active).
In the case of `N#CCCO`, the “activity change, negative = inhibition” value is reported as -17% (inactive).
`N#CCc1ccc(Cl)cc1` was tested, and the Potency was 39.9 µM (active).
In the case of `COC(=O)N(C(=O)N1CO[C@@]2(C(=O)OC)Cc3cc(Cl)ccc3C2=N1)c1ccc(OC(F)(F)F)cc1`, the Potency is reported as 0.154 µM (active).
For `CC(C)C(=O)Cl`, the “activity change, negative = inhibition” value was -2.22% (inactive).
In the case of `CC(=[OH+])/C=C(/C)[O-].CC(=[OH+])/C=C(\C)[O-].CC(=[OH+])/C=C(\C)[O-].[Fe]`, the “activity change, negative = inhibition” value is reported as 10.7% (inactive).
With `N#C/C=C/c1ccccc1` the “activity change, negative = inhibition” value was -5.36% (inactive).
For `COP(=S)(OC)Oc1cc(Cl)c(Br)cc1Cl`, the Potency was 17.8 µM (active).
In the case of `O=[N+]([O-])c1c2ccccc2cc2ccccc12`, the Potency is reported as 11.1 µM (active).
For `COc1cc(C=O)cc2c1[C@H](COC(N)=O)[C@]1(OC(C)=O)ON2C[C@H]2[C@@H]1N2C(C)=O`, the “activity change, negative = inhibition” value was 10.9% (inactive).
In the case of `N#Cc1ccccc1N`, the “activity change, negative = inhibition” value is reported as 4.75% (inactive).
For `COc1ccc(OC)c(CC(C)N)c1` (stereo not given), the “activity change, negative = inhibition” value was 12.9% (inactive).
For `O=C(CCCN1CCC2(CC1)C(=O)NCN2c1ccccc1)c1ccc(F)cc1`, the “activity change, negative = inhibition” value was -9.27% [at 52.9 µM] (inactive).
For `COS(=O)(=O)c1ccc(C)cc1`, the “activity change, negative = inhibition” value was 0.505% (inactive).
`CCOP(=S)(OCC)SCS(=O)(=O)C(C)(C)C` was tested, and the Potency was 1.78 µM (active).
`NC(=O)c1ccc(N)nc1` was tested, and the “activity change, negative = inhibition” value was -0.465% (inactive).
`CN(CCCC(=O)c1cccnc1)N=O` was tested, and the “activity change, negative = inhibition” value was -26.1% (inactive).
In the case of `OC(Cc1ccccc1Cl)(Cn1cncn1)C1(Cl)CC1` (stereo not given), the Potency is reported as 1.26 µM (active).
In the case of `C[C@]12CC[C@H]3[C@@H](CCC4=CC(=O)CC[C@@]43C)[C@@H]1CC[C@@H]2O`, the “activity change, negative = inhibition” value is reported as -9.67% (inactive).
For `C[C@H]1O[C@@H](O[C@H]2[C@@H](O)C[C@H](O[C@H]3[C@@H](O)C[C@H](O[C@H]4CC[C@@]5(C)[C@H](CC[C@@H]6[C@@H]5CC[C@]5(C)[C@@H](C7=CC(=O)OC7)CC[C@]65O)C4)O[C@@H]3C)O[C@@H]2C)C[C@H](O)[C@@H]1O`, the “activity change, negative = inhibition” value was 5.1% [at 52.9 µM] (inactive).
For `CC(C)(O)c1cnn2c(-c3ccc(F)c(-c4c(F)cccc4C#N)c3)cnc2n1`, the Potency was 8.94 µM (active).
`Oc1c(Cl)c(Cl)cc(Cl)c1Cl` was tested, and the “activity change, negative = inhibition” value was 3.02% (inactive).
`Cc1cc(C(F)(C(F)(F)F)C(F)(F)F)ccc1NC(=O)c1cccc(I)c1C(=O)NC(C)(C)CS(C)(=O)=O` was tested, and the “activity change, negative = inhibition” value was -4.91% [at 52.9 µM] (inactive).
With `ClC1=C(Cl)[C@]2(Cl)[C@H]3[C@H]([C@H]4C=C[C@H]3C4)[C@@]1(Cl)C2(Cl)Cl` the Potency was 15.9 µM (active).
For `Nc1ccc(Cl)cc1C(=O)c1ccccc1`, the Potency was 15.9 µM (active).
In the case of `C=CC(=O)OCC(COC(=O)C=C)(COC(=O)C=C)COC(=O)C=C`, the Potency is reported as 17.8 µM (active).
In the case of `C[C@@H](Oc1ccc(Cl)cc1Cl)C(=O)O`, the “activity change, negative = inhibition” value is reported as -3.71% (inactive).
With `CCC[CH2][Sn]([CH2]CCC)([CH2]CCC)[O]C(=O)c1ccccc1` the Potency was 1.59 µM (active).
`Fc1cccc(Cl)c1CCl` was tested, and the “activity change, negative = inhibition” value was -14.3% (inactive).
